# Compound activity from PubChem.
# HPGD inh: qHTS Assay for Inhibitors of HPGD (15-Hydroxyprostaglandin Dehydrogenase); 150,000 tested, 4.3% active; purified HPGD, NADH fluorescence kinetic, PGE2 substrate; 15-hydroxyprostaglandin dehydrogenase [NAD(+)] (Homo sapiens), P15428; Potency, µM, hits mostly inhibitors
#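 NADH formation kinetics: reaction with 30 uM PGE2 and 1 mM NAD+ (final), 20 nM enzyme, Tris-HCl pH 8 with Tween 20, after 15 min compound preincubation at room temperature. Fluorescence change, last versus first of five reads.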
# ALDH1A1 inh: qHTS Assay for Inhibitors of Aldehyde Dehydrogenase 1 (ALDH1A1). Purified ALDH1A1, NADH fluorescence, propionaldehyde substrate. 220,000 tested, 7.3% active. Potency, µM (series often up to 75.3 µM), usual class: inhibitors
# Target sequence (P00352 whole entry, looked up): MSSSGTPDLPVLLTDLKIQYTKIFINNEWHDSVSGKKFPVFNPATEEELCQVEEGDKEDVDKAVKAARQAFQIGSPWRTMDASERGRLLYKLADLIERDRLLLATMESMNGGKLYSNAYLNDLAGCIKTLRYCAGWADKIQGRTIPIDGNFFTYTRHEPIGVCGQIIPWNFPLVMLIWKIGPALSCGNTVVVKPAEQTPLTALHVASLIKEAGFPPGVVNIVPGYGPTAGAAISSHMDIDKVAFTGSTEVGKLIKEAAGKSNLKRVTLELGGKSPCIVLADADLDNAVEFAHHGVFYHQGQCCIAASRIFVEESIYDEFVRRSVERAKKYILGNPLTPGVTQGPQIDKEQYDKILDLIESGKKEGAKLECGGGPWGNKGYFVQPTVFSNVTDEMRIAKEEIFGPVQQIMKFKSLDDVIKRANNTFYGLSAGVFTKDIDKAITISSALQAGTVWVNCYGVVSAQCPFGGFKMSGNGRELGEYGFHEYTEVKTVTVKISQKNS
# HTT ATP protect: qHTS Multiplex Assay to Identify Dual Action Probes in a Cell Model of Huntington: Cytoprotection (ATP) | PC12 HTT-Q103 induced, cytoprotection, ATP luminescence, 40 h | Potency, µM (titrated, usually from 56.4 µM), most hits filed as activators | 230,000 tested, 0.14% active; active = well fitted curve in the direction sought with a large enough effect; inconclusive = small, poorly fitted or top-dose-only effect, or another doubt; inactive = no such curve, though single readings can be large; an effect the other way counts as inactive or inconclusive; note: nearly all actives have a fitted effect of over 45% in size
#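 Cells were plated at 1500 per well in phenol red-free DMEM with 5% equine and 5% calf serum. Tebufenozide (100 nM final) and compounds were added, then ATPlite reagent, and luminescence was read.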
# HttQ103 aggreg: qHTS Multiplex Assay to Identify Dual Action Probes in a Cell Model of Huntington: Aggregate Formation (GFP) | PC12 HttQ103-GFP aggregates, Acumen cytometry, 40 h | Potency, µM (series often up to 46.1 µM), usual class: inhibitors | 220,000 tested, 1.1% active | AID 1688, 2009; active = well fitted curve in the direction sought with a large enough effect; inconclusive = small, poorly fitted or top-dose-only effect, or another doubt; inactive = no such curve, though single readings can be large; an effect the other way counts as inactive or inconclusive; note: nearly all actives have a fitted effect of over 60% in size
#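 Quantitative HTS on tebufenozide-induced (100 nM) PC12 cells stably expressing polyQ103 Huntingtin exon 1–GFP. Reduction of bright GFP aggregates, detected by laser scanning cytometry after lysis, identified actives across the titration.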
# LMNA splice mod: qHTS Assay for Modulators of Lamin A Splicing. 200,000 tested, 0.01% active. Potency, µM (titrated, usually from 46.1 µM), most hits filed as inhibitors. HeLa LMNA splicing GFP/RFP minigene ratio, 48 h. AID 1487, 2009; active = well fitted inhibition curve with a large enough effect in the signal ratio, with a control signal flat, not every such curve was filed as active; inconclusive = small, poorly fitted or top-dose-only effect, or effect the other way, or a change in a side signal; the % refers to the signal ratio
#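 S3 HeLa stable clones carrying a lamin A-EGFP splicing minigene plus DsRed2 were seeded at 600 cells/well in Opti-MEM with 2% FBS, pin-dosed and incubated 48 h at 37°C. Acumen cytometry (488 nm) gave the GFP/RFP total-intensity ratio.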
# JMJD2E inh: qHTS Assay for Inhibitors of Human Jumonji Domain Containing 2E (JMJD2E). JMJD2E catalytic domain, FDH-coupled NADH fluorescence (FDH is formaldehyde dehydrogenase). Potency, µM (titrated, usually from 57.1 µM), actives largely listed as inhibitors. 230,000 tested, 1.6% active. AID 2147, 2009; note: nearly all actives have a fitted effect of over 50% in size
# Numbers stand for hits; - = inactive; ? = inconclusive; . = no result given; [ ] = dose if it differs, or a comment. The list is not random: actives were taken first. Their share in the collection is about 9.2%. Unless noted, calls come from the whole dose curve; as a rule, active = well fitted inhibition curve with a large enough effect (not every such curve was filed as active); inconclusive = small, poorly fitted or top-dose-only effect, or another doubt; inactive = no such curve, though single readings can be large or run the other way.
SMILES,HPGD inh,ALDH1A1 inh,HTT ATP protect,HttQ103 aggreg,LMNA splice mod,JMJD2E inh
O=C(O)c1ccc(CNCc2ccccc2)cc1,-,-[13.5 µM],-[10 µM],.,.,.
COC(=O)N[C@H](C[N+](=O)[O-])C(C)(C)C,-,-,-,.,.,-
Cc1ccc(C)c2[nH]c(=O)c(CCNC(=O)c3ccc(S(=O)(=O)N(C)C)cc3)cc12,-,22µM,-,?,-,-
O=C(NNc1ccc(Cl)cc1)c1sccc1Cl,.,8.91µM,-[10 µM],-[9.22 µM],-,-
CCSc1ccccc1C(=O)N1CCN(Cc2ccc3c(c2)OCO3)CC1,-,-,-[1.9 µM],?,-,-
CC1(C)CC(=O)C2=C(C1)OC(N)=C(C#N)C2c1ccc(OC(=O)N2CCOCC2)cc1 (configuration not stated),-,3.2µM,-,-[9.22 µM],-,-
C=CCN1C(=O)N/C(=C/c2ccc(C)o2)C1=O,-,7.94µM,-[10 µM],?,-,17.8µM
Cc1ccc2nc(N/N=C\c3cccc(C)n3)cc(C)c2c1,-,-[13.5 µM],-[10 µM],.,.,.
CC(C)n1nc(C(=O)Nc2nnc(C3CC3)s2)c2ccccc2c1=O,.,-,-,-,.,-
CCOC(=O)N/N=C1/C[C@@H](O)[C@@H](O)[C@@H]2[C@@H]3C(=O)N([C@@H](C)c4ccccc4)C(=O)[C@H]3CC[C@@H]12,.,-[13.5 µM],-[10 µM],.,.,.
Nc1nc2c(c(=O)[nH]1)N(C=O)C(CNc1ccc(C(=O)NC(CCC(=O)O)C(=O)O)cc1)CN2 (configuration not stated),-,-,-,.,.,-
O=C(NNc1c2ccccc2nc2ccccc12)c1ccc(O)cc1,-,-,-[10 µM],?,?,-
COCCn1c(Sc2ccc(C)cc2)nc2c1c(=O)[nH]c(=O)n2C,-,13µM,-[0.074 µM],-,-,-
O=C(Nc1nc2ccc3ccccc3c2s1)c1ccc(N2CCCCC2)c([N+](=O)[O-])c1,-,-,-[10 µM],-,?,-
COC(=O)c1c(C)[nH]c(C=O)c1-c1ccccc1,.,?,-[10 µM],-[9.22 µM],.,-
Cc1ccc2c(C(=O)CN3CCN(C4CCCCC4)CC3)c(C)[nH]c2c1,-,13µM,-[0.074 µM],-,-,-
N#Cc1cccc(NC(=O)CN2NS(=O)(=O)c3ccccc3C2=O)c1,15.8µM,-,-[10 µM],-,-,-
CCN(CC)CCn1c(-c2ccccc2)nc2c(NCCO)nc(C)nc21,?,?,-,.,.,?
CC(=O)c1c(C)nc(-c2ccc(Cl)cc2)nc1N,.,22µM,.,-,.,?
COc1cc(-c2nnc(SCc3cc(=O)oc4cc(O)c(O)cc34)o2)cc(OC)c1OC,7.94µM,?,-,?,?,?
O=C1CSC(=Nc2ccccc2Cl)N1,16µM,?,-,-,-,-
CS(=O)(=O)N1CC(C(=O)NN)Oc2ccc(Cl)cc21 (configuration not stated),-,?,-,-,-,-
O=C(/C=C/c1ccccc1)N1CCC(c2ccccc2)C1 (configuration not stated),?,-,-[10 µM],-,-,-
O=C(CSc1nnnn1C1CCCC1)c1ccc2c(c1)OCCO2,-,3.2µM,-[10 µM],-,-,-
CC(=O)c1sc(NC(=O)COc2ccc(Cl)cc2Cl)nc1C,.,11µM,-,-[9.22 µM],.,-
SMILES,HPGD inh,ALDH1A1 inh,HTT ATP protect,HttQ103 aggreg,LMNA splice mod,JMJD2E inh
Cc1ccc(CCCC(=O)O)cc1C,-,-[13.5 µM],-[10 µM],.,.,.
COc1ccc(C(=O)CSc2ccc(-c3ccccc3)nn2)cc1,?,7.9µM,-[10 µM],-,?,-
COc1ccc(C(=O)NCC(=O)OCC(=O)NCc2cccs2)cc1,.,?,-,-,-,-
COC(=O)CSc1nc2c(c(-c3ccc(O)cc3)c1C#N)CCCC2,.,?,-,-[9.22 µM],-,-
COc1cc2c(cc1NC(=O)c1ccc(C(C)(C)C)cc1)CCCC2,?,?,-,?,?,-
COc1ccccc1-c1nnc(SCC(=O)c2ccc(C3CCCCC3)cc2)n1Cc1ccco1,-,?,-,?,?,-
C=CCOc1cccc(CNc2cccc(C(=O)O)c2)c1,.,.,-[10 µM],-[9.22 µM],.,?
Cc1cc(C)cc(NC(=O)N2CCN(c3cc(-c4noc(C)n4)ccc3C)CC2)c1,.,.,.,.,-,.
C#C[C@H](N)CCC(=O)O,.,.,-[1.9 µM],.,.,.
COc1cc(NC(=O)CSc2nc3[nH]ncc3c(=O)n2-c2ccccc2C)cc(OC)c1OC,-,?,.,?,?,-
Nc1ccc(Nc2nc(-c3ccncc3)cs2)cc1,-,22µM,-,?,?,-
O=C1C(Cl)=C(Nc2ccccc2O)C(=O)N1CCc1ccccc1,11.2µM,3.98µM,-[10 µM],-,-,-
CCOC(=O)CCCNC(=O)COC(=O)c1cccc(F)c1,.,-,-,-,-,-
c1ccc2oc(SCc3cn4ccccc4n3)nc2c1,-,3.16µM,-,-,-,-
CCOC(=O)c1sc(N)c(C(=O)Nc2ccc(C)cc2C)c1C,3.98µM,10µM,.,.,.,.
Cc1cc(=O)[nH]c(N=N/C(=N/Nc2ccc(O)cc2)c2ccccc2)n1,32µM,14µM,-[10 µM],1.6µM,-,-
COc1ccc(-c2nnc(SCC3CCCO3)n2C)cc1 (configuration not stated),.,?,-,-,.,-
CCCCCCc1cc2cc(-c3nnc(-c4cc(OC)c(OC)c(OC)c4)o3)c(=O)oc2cc1O,-,-,-[10 µM],2.8µM,-,-
CC(C)(C)C1CCC2(CC1)CCN(CCCN1CCOCC1)CC2,-,-[13.5 µM],-[10 µM],.,.,.
COc1ccc(-c2cc(=O)oc3cc(OC(=O)C4CCCCC4)c(Cl)cc23)cc1,?,?,-[10 µM],0.282µM,?,-
CN(Cc1cccnc1)C(=O)CC1C(=O)NCCN1Cc1ccc(-c2ccccc2)cc1 (configuration not stated),.,16µM,-,-,.,?
